# Source: PubChem BioAssay AID1347140 (National Center for Advancing Translational Sciences (NCATS), 2019)
# Some of the results follow. Records with an inconclusive call do not appear. The source made the active and inactive calls. The call rests on the fitted dose curve; in most records, active means well fitted inhibition curve with a large enough effect; inconclusive means small, poorly fitted or top-dose-only effect; inactive means no such curve, though single readings can be large or run the other way.
# Test: qHTS of pediatric cancer cell lines to identify multiple opportunities for drug repurposing: Orthogonal 3D viability screen for MG 63 (6-TG R) cells
# Settings: MG-63 (6-TG R) 3D spheroid viability, PI/Hoechst imaging, 72 h; series mostly up to 30.7 µM
# Description: Drug repurposing or repositioning has been offered as a strategy for drug development in oncology programs. This approach has special potential for childhood cancers and other rare or orphan diseases, where the expected return on new drug development has been a disincentive to pharmaceuticals. […] In this project we exploit the poly-pharmacology of drugs to discover new indications via phenotypic screening of a panel of 19 well-characterized cell lines derived from solid tumors seen in children and adolescents. The goal is to identify approved drugs with previously unrecognized anticancer properties that has the potential to reveal new mechanisms and biological processes involved in carcinogenesis or drug resistance. We employed a titration-based paradigm (quantitative high-throughput screening or qHTS), where all compounds were tested at multiple concentrations for their effect on cell viability. Concentration-response curves (CRCs) were derived directly from the primary screen, and both potency and efficacy values were used to identify compounds with robust bioactivity profiles. […] These two assays will be used to validate active compounds and assess the correlation of compound's potency in 2D vs 3D cultures on selected cell lines. Assay Submitter: Nathalia J. Martinez, National Center for Advancing Translational Sciences, National Institutes of Health, Rockville, MD, USA; email: natalia.martinez@nih.gov Shen, M et al. Quantitative high-throughput phenotypic screening of pediatric cancer cell lines identifies multiple opportunities for drug repurposing. Oncotarget 2017 Dec 19;9(4):4758-4772. PMID 29435139.
# The cells were obtained from University of North Carolina (UNC), Pediatric Preclinical Testing Program (PPT), and Coriell Institute (CI). qHTS viability in 3D culture: Cells were assayed in phenol red-free growth media at a density of 1,000 cells/well, with the exception of Daoy, and SH-N-SH which were assayed at 1,500 cells/ well. Thirty muL of cells were dispensed into 384-well, ULA, round bottom plates (Corning) using a Multidrop dispenser. […] Spheroid viability was first determined by high-content imaging using Hoechst 33342 and Propidium Iodide (PI, ThermoFisher Scientific), followed by addition of CellTiter-Glo 3D (Promega). […] Plates were incubated for 30 min at RT on a VWR microplate shaker (300 rpm) and analyzed for luminescence intensity using a ViewLux High-throughput CCD imager equipped with clear filters. […] The data were exported to Excel, and the average fluorescent intensities were used to calculate the ratio of PI over Hoechst, which was used to quantify viability. […]
row,Structure (SMILES),Potency
1,COc1c(C)c2c(c(O)c1C/C=C(\C)CCC(=O)O)C(=O)OC2,909 nM (active)
2,CC[C@]1(O)C[C@@H]2CN(CCc3c([nH]c4ccccc34)[C@@](C(=O)OC)(c3cc4c(cc3OC)N(C)[C@H]3[C@@](O)(C(=O)OC)[C@H](OC(C)=O)[C@]5(CC)C=CCN6CC[C@]43[C@@H]65)C2)C1,inactive
3,CC[C@H]1CN2CCc3cc(OC)c(OC)cc3[C@@H]2C[C@@H]1C[C@H]1NCCc2cc(OC)c(OC)cc21,810 nM (active)
4,CC(NCc1ccc2c(c1)nc(NC(=O)c1ccc(-c3cn[nH]c3)s1)n2CC(C)(C)O)C(C)(C)C (centres undefined),722 nM (active)
